About 4,000 (25%) of roughly 16,000 compounds were called active. Roughly 26% stayed inconclusive and do not appear here. These entries were drawn from the full list. A number with no mark means an inactive call. The call rests on the fitted dose curve; in most records, active means well fitted curve in the direction sought with a large enough effect; inconclusive means small, poorly fitted or top-dose-only effect, or effect the other way; inactive means no such curve, though single readings can be large or run the other way.
On the % scale 0 is the no-effect control and ±100 the full control effect.

The target of this assay is Cytochrome P450 2C9 (Homo sapiens) (UniProt P11712). The assay can be described thus: Cytochrome panel assay with activity outcomes. The note with it: recombinant CYP, pro-luciferin dealkylation, luminescence, p450-cyp2c9; series mostly up to 57.1 µM; activity, negative = inhibition: at the top concentration.
Cytochrome P450 2C9 (Homo sapiens), sequence (P11712 whole entry, looked up): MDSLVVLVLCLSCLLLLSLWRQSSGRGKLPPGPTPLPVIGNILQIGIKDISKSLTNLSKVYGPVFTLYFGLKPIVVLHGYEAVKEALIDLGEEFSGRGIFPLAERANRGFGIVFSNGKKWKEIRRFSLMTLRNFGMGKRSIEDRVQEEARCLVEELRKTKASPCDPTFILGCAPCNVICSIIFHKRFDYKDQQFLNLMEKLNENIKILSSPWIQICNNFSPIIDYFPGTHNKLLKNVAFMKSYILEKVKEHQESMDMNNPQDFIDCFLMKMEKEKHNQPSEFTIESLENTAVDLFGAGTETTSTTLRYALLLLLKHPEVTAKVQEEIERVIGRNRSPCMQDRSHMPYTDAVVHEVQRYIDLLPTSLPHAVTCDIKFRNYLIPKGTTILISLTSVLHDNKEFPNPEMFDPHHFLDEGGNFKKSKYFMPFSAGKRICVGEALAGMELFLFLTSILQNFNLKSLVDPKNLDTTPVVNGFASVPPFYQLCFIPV
`Nc1ccc(C(=O)NCC(=O)O)cc1`: the “activity, negative = inhibition” value is 9.9% [at 25.6 µM]. `COC(=O)[C@@]1(Cc2ccc(F)cc2)[C@H]2c3cc(C(=O)N4CCCC4)n(Cc4ccccc4)c3C[C@H]2CN1C(=O)c1ccccc1`: the AC50 was 3.98 µM (active). In the case of `Cc1cc(F)ccc1S(=O)(=O)Nc1ccccc1C(=O)Nc1ccccc1N1CCOCC1`, the AC50 is 0.447 µM (active). `CN1CCN(c2ncncc2-c2ccccc2Cl)CC1`: the activity, negative = inhibition is -9.71% [at 2.29 µM].

Regarding `O=C1/C(=C\c2ccccn2)SC(=S)N1Nc1ncc(C(F)(F)F)cc1Cl`, the AC50 is 5.01 µM (active). For the compound `C/C(CCN1CCCCc2nc(C)c(C)cc21)=N\O[C@@H](C)CN1CCCc2nc(C)c(C)cc21`, the activity, negative = inhibition is -5.53% [at 11.4 µM].

Consider `Cn1c(=O)c2[nH]c([C@@H]3CC(=O)C[C@H](c4nc5c([nH]4)c(=O)n(C)c(=O)n5C)N3)nc2n(C)c1=O`, for which the “activity, negative = inhibition” value is 2.38% [at 11.4 µM]. In the case of `O=C(c1cnccn1)N1CCC2(CC1)CN(Cc1cc(C(F)(F)F)cc(C(F)(F)F)c1)C2`, the “activity, negative = inhibition” value is 2.54%.

As for `CCOC(=O)c1cnc(-c2ccccc2)nc1Oc1cccc(Cl)c1`, the AC50 was 11.2 µM (active). For the compound `CCNc1ncc2nc(C)c(=O)n(Cc3cccs3)c2n1`, the “activity, negative = inhibition” value was -3.88%. In the case of `COc1cccc(-c2ccc3ncnc(N(C)C)c3c2)c1`, the “activity, negative = inhibition” value was -9.73% [at 2.29 µM]. Take `O=C(NCc1n[nH]c(=S)n1-c1cccc(Cl)c1)c1ccc(S(=O)(=O)N2CCCC2)cc1`: the AC50 was 17.8 µM (active). As to `CC(Sc1nc(NCc2ccccc2)nc(N(C)C)n1)C(=O)Nc1ccccc1` (configuration not stated), the AC50 was 0.562 µM (active). As for `Cc1nc(NS(=O)(=O)c2ccccc2C)c2c3c(sc2n1)CCC3`, the AC50 is 2.51 µM (active).

As to `Cn1c(SCc2nc3ccccc3n2CCO)nc2ccccc21`, the “activity, negative = inhibition” value is -20.4%. Consider `CN(C)C(=O)c1ccc(-c2nc(-n3ccnc3)c3ccccc3n2)cc1`, for which the “activity, negative = inhibition” value was -0.507% [at 2.29 µM]. On to `CN[C@@H]1[C@H](O[C@H]2[C@@H](O[C@@H]3[C@@H](O)[C@@H](O)[C@@H](N=C(N)N)[C@@H](O)[C@@H]3N=C(N)N)O[C@@H](C)[C@]2(O)CO)O[C@H](CO)[C@@H](O)[C@@H]1O`, for which the activity, negative = inhibition was 4.16% [at 25.6 µM]. Take `CN1CCN(c2ncc3nc(-c4cccs4)c(=O)n(-c4ccccc4)c3n2)CC1`: the “activity, negative = inhibition” value was -2.31%.

As for `O=C(O)c1ccc(OCc2ccccc2)c(Cl)c1`, the activity, negative = inhibition is -17.5% [at 11.4 µM]. With `NS(=O)(=O)c1cc2c(cc1C(F)(F)F)N[C@H](Cc1ccccc1)NS2(=O)=O`, the activity, negative = inhibition was -8.84% [at 25.6 µM]. For the compound `[Cu].[O-]/N=C1/C(=[OH+])Nc2ccccc21.[O-]Nc1c(O)[nH]c2ccccc12`, the “activity, negative = inhibition” value is -2.92% [at 11.4 µM]. For `Clc1ccccc1NN(Cc1ccccn1)c1ccccc1Cl`, the activity, negative = inhibition is -64.2% [at 11.4 µM]. For the compound `CN(C)c1ccc(-c2cc(NCc3ccccc3)ncn2)cc1`, the “activity, negative = inhibition” value was -5.31% [at 2.29 µM].

By AC50 is commonly meant the midpoint of the concentration-response curve, whichever way the signal moves. On to `O=C1O[C@@H]([C@H](O)[C@H](O)[C@H](O)CO)[C@@H](O)[C@@H]1O`, for which the activity, negative = inhibition was -8.59% [at 11.4 µM]. Still for that read-out and setting: as for `O=C(Nc1ccc2c(c1)OCCO2)C1CCN(C(=O)c2ccccc2)CC1`, the figure is -40.1%. On the same count and under the same terms, as for `O=C(NCCN1CCOCC1)c1csc2c1CCCCC2`, the figure is 24.6%.

Take `c1ccc([C@H](CCN2CCCC2)c2ccccn2)cc1`: the activity, negative = inhibition was 10.4% [at 11.4 µM].

With `Oc1c(CN2CCN(c3ccccc3)CC2)cc(Br)c2cccnc12`, the activity, negative = inhibition is 7.75% [at 11.4 µM]. In the case of `C[C@@H](c1ccccc1)N1C(=O)[C@H]2[C@@H]3[C@H](O)[C@H](O)CC(=O)[C@H]3CC[C@H]2C1=O`, the “activity, negative = inhibition” value is -15.7% [at 11.4 µM].

For the compound `Cc1noc(C)c1-c1nc(N2CCOCC2)c2ccccc2n1`, the activity, negative = inhibition is 4.41% [at 2.29 µM]. For `Cn1c(CCN2CCCCC2)nc2cc([N+](=O)[O-])ccc21`, the “activity, negative = inhibition” value was -0.958%. Consider `CC(=O)Nc1cc(C(F)(F)F)ccc1Oc1cccc(Br)c1`, for which the AC50 was 3.98 µM (active). `COCC(=O)N1CCC2(CC1)CN(C(=O)Nc1cccc(F)c1)C2`: the AC50 entry is “inactive”.

For the compound `COc1ccc2[nH]cc(CCNc3ncnc4ccc(-c5ccc(C(=O)N(C)C)cc5)cc34)c2c1`, the AC50 is 0.251 µM (active).

With `COc1cc2nc3c(c([Si](C)(C)C(C)(C)C)c2cc1OC)Cn1c-3cccc1=O`, the half-maximal activity concentration (AC50) is 15.8 µM (active).

For the compound `CN(C)c1ccc(-c2ccc3ncnc(N4CCNCC4)c3c2)cc1`, the “activity, negative = inhibition” value was 6% [at 2.29 µM].

On to `CCN(CC)c1ccc(NC(=O)CN2CCN(c3ccccc3F)CC2)cc1`, for which the AC50 was 11.2 µM (active). As for `C[C@@H](C[C@H](N)C(=O)O)C(=O)O`, the “activity, negative = inhibition” value is 0.375% [at 11.4 µM]. On to `Cc1ccc(-n2ncc3c(=O)n(CC(=O)NCC4CCCO4)cnc32)cc1` (configuration not stated), for which the “activity, negative = inhibition” value was -23.5%.

Consider `O=C(O)c1cc(-c2ccc(-c3ccccc3)cc2)nc2cc3ccccc3cc12`, for which the activity, negative = inhibition was -27% [at 11.4 µM]. For the compound `N#Cc1ccccc1NC(=O)Nc1cccs1`, the “activity, negative = inhibition” value was -22.3%. With `Cc1ccc(N2C(=O)c3n[nH]c(C)c3C2c2ccccn2)cc1` (configuration not stated), the “activity, negative = inhibition” value is -12.8%. With `Cc1nc(CN2CCCCC2)c(O)c(=O)[nH]1`, the activity, negative = inhibition was 7.96% [at 11.4 µM].

In the case of `CCOC(=O)c1c(C)nc2c(c1-c1ccccc1)C(=O)CCC2`, the AC50 is 17.8 µM (active). Take `CCc1ccc(N/C(SCc2ccccc2C)=C(/C#N)C(=O)NCc2ccco2)cc1`: the AC50 was 3.16 µM (active). Consider `Cc1ccc2nc(Nc3ccccc3O)nc(-c3ccccc3)c2c1`, for which the AC50 is 8.91 µM (active).

As for `O=C(c1ccncc1)N1CCC2(CC1)CCN(c1ccccc1)CC2`, the AC50 is 10 µM (active).
